# Source: PubChem BioAssay (several laboratories)
# A selection: hits, their analogues and other compounds. The true share with any hit is near 1.8%.
# MRP-1 activ: activators of MRP-1; H69AR cells + doxorubicin, viability rescue, CellTiter-Glo; viability increase, % at 10 µM; 140,000 compounds, 0.61% hits; AID 799;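 active means viability gain under doxorubicin at or above a set limit, the compound median plus 3 SD, cut at about 4.7% in these data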;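 further: MRP-1 overexpressing cells given doxorubicin 25 µM after compound pretreatment; 18-22 h compound pretreatment then 72 h with doxorubicin before readout; 0% = doxorubicin-only wells and 100% = vehicle-treated cells without doxorubicin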
# GALR2 ag: agonists of human galanin receptor 2 (GALR2); activation, % (concentration not given with the values); AID 803; GALR2-expressing cells, agonist activation read-out; 140,000 compounds, 0.48% hits; O43603; in the data active means activation above about 5%, passing the limit was not always enough;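 further: 0% = vehicle buffer wells and 100% = reference agonist at full effect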
# Target sequence (O43603 whole entry, looked up): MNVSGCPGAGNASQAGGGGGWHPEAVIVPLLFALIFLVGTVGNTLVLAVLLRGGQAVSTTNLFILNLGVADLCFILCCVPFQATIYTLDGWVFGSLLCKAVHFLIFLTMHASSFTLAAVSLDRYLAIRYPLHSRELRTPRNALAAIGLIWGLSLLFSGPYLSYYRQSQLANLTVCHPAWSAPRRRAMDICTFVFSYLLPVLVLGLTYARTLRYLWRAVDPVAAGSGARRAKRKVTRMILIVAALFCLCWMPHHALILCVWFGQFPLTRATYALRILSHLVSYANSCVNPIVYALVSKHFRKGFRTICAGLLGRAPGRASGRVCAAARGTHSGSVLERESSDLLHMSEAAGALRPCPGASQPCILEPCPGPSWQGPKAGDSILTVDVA
# S1P2 ag: S1P2 (human) receptor agonism; activation, % at 4.5 µM; S1P2-expressing cell line, agonist reporter read-out; 97,000 compounds, 0.46% hits; AID 729; O95136; in the data active means activation above about 16%;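 further: 0% = vehicle low control and 100% = maximal reference agonist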
# MRP reversal: MRP-mediated drug resistance reversal; H69AR cells + 2 uM doxorubicin, CellTiter-Glo, 72 h; differential viability (reversal), % at 10 µM; 85,000 compounds, 0.04% hits; AID 602;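 active means viability drop by adding the cancer drug above about 55%, with treated viability meeting a 40% cutoff, limit read from the data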;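 further: viability without doxorubicin minus viability with 2 µM doxorubicin for each compound; larger differential means the compound sensitizes cells more to doxorubicin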
# GALR2 antag: antagonists of human galanin receptor 2 (GALR2); O43603; GALR2-expressing cells, antagonist mode; inhibition, % at 4 µM; 140,000 compounds, 0.39% hits; in the data active means inhibition above about 27%;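 further: cells stimulated with galanin 1-16 at roughly its EC80; 0% = agonist challenge control and 100% = basal control without agonist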
# S1P2 antag: S1P2 (human) receptor antagonism | cell-based S1P2 antagonist assay, inhibition at 5 uM | inhibition, % at 5 µM | 97,000 compounds, 0.21% hits | AID 736; in the data active means inhibition above about 45%;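 further: CRE beta-lactamase reporter cells expressing human S1P2 stimulated with S1P; 0% = agonist at EC80 alone and 100% = agonist plus reference antagonist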
# The depositor's hits bear a star; nt = not tested or not shown.
SMILES,MRP-1 activ,GALR2 ag,S1P2 ag,MRP reversal,GALR2 antag,S1P2 antag
CCCOc1ccc(CSc2nc3ccccc3[nH]2)cc1,-3,-1,-8,nt,3,48*
COc1ccc(C(=O)Nc2ccc(Cl)c(S(=O)(=O)Nc3ccccc3OC)c2)cc1,9.2*,-1,nt,nt,2,nt
Cc1cccc(OCC(O)CN2CC3(C)CC2CC(C)(C)C3)c1 (stereo not drawn),-2,6.8*,nt,nt,4,nt
CC(=O)N1CCN=C1SCc1ccccc1Cl,3,-1,-4,2,-16,23
O=C(NCc1cccnc1)/C(=C/c1ccc(-c2ccc(Cl)cc2)o1)S(=O)(=O)c1ccccc1,-7,1,-5,nt,24,54*
Cc1ccc(C(=O)NCc2ccc(Cl)c(Cl)c2)o1,-2,-1,-5,1,3,-31
CC(=O)N1CCN(c2ccc(NC(=O)c3ccc(C)cc3)cc2)CC1,-2,0,-8,-26,-3,18
CCn1c(C)cc(/C=C2\NC(=O)N(Cc3ccc(Cl)cc3)C2=O)c1C,9.5*,1,-3,nt,-19,17
CCN(CC)C(=S)SCC(=O)Nc1nc(-c2ccccc2)c(-c2ccccc2)o1,-3,-1,nt,nt,8,nt
COc1ccc(S(=O)(=O)N(Cc2ccccc2)c2ccccc2C(=O)Nc2ccccc2C(=O)NCc2ccco2)cc1,1,-1,nt,nt,-8,nt
O=C(Nc1ccc(NC(=O)C23CC4CC(CC(C4)C2)C3)cn1)c1ccco1,-4,0,-6,-5,-6,15
CCCOc1ccc(C2C(C(=O)OC)=C(C)N=C3SCCC(=O)N32)cc1OCC (stereo not drawn),-4,1,25*,-3,-9,-41
Cc1cccn2c(=O)c3cc(C(=O)NCCc4ccccc4)c(=N)n(CCCn4ccnc4)c3nc12,-7,8,64*,nt,-5,-98
Cc1ccc(S(=O)(=O)/N=C(\Nc2cccc(C)c2)Nc2nc(C)cc(C)n2)cc1,-3,-1,nt,nt,-1,nt
N#Cc1cc2c(=O)n3ccccc3nc2n(CCN2CCOCC2)c1=O,nt,nt,nt,16,nt,nt
COc1ccc(C2=CC(c3ccc(Cl)cc3)n3cnnc3N2)cc1OC (stereo not drawn),-2,-2,nt,10,38*,nt
CCOc1ccc2[nH]c3c(N4CCN(c5ccccn5)CC4)ncnc3c2c1,-2,1,-8,nt,9,1
O=C1CC(c2ccccc2)c2cc(O)ccc2O1 (stereo not drawn),5.1*,-1,nt,nt,4,nt
CC/C(=C1/C(=O)CC(C)(C)C(C(=O)OC)C1=O)N1CCCC1 (stereo not drawn),0,-2,nt,4,11,nt
Cc1cc(NCCN2CCCCC2)n2c(nc3ccccc32)c1C#N,-3,0,-4,5,-17,13
O=C1CCCN1CCCNc1ncnc2c1[nH]c1ccc(Cl)cc12,-5,-1,17*,6,-18,11
COCCn1c(N)c(C(=O)NCC2CCCO2)c2nc3ccccc3nc21 (stereo not drawn),-1,5,6,-9,3,-19
CCc1nnc(NC(=O)CSc2nnc3scc(-c4ccc(C)cc4)n23)s1,nt,-3,-1,7,-1,-11
Cc1cccc(OCc2nc(-c3nonc3N)no2)c1C,5.2*,-1,nt,-18,0,nt
C=CCn1c(C)c(C(C)=O)c(SC)nc1=S,-2,1,2,5,10,-1
SMILES,MRP-1 activ,GALR2 ag,S1P2 ag,MRP reversal,GALR2 antag,S1P2 antag
CCC1(C)Cc2c(sc3nnn(CC(=O)Nc4cccc5ccccc45)c(=O)c23)CO1 (stereo not drawn),-4,0,-2,nt,7,-9
O=C(CN1C(=O)NC2(CCc3ccccc3C2)C1=O)Nc1ccc(F)cc1 (stereo not drawn),3,-1,nt,nt,-5,nt
Cc1nc2ccccc2n1CCc1nc2c3ccccc3nc(SCC#N)n2n1,-3,3,39*,-14,0,-1
N#Cc1c(N)c(C#N)c(-c2ccc3c(c2)OCO3)c2c1CCCC2,-3,nt,nt,12,nt,nt
COC(=O)c1ccc(NC(=O)c2sc3nc(-c4ccccc4)cn3c2C)cc1,-2,-3,-6,-19,12,47*
Cc1noc(/C=C/N(C)C)c1S(=O)(=O)N1CCCC(C(=O)NCc2cccs2)C1 (stereo not drawn),10*,-2,-3,3,12,-16
Cc1cccc(N2C(=O)CC(N3CCN(c4ccccc4)CC3)C2=O)c1 (stereo not drawn),0,-1,-1,-7,-2,-6
O=C(Nc1nc(COc2ccccc2)cs1)c1ccccc1F,5.3*,0,nt,nt,1,nt
N#Cc1c(N)nc2c(c1-c1ccc3c(c1)OCO3)CCc1ccccc1-2,-5,4.9*,nt,nt,-10,nt
CCNC(=O)c1cc2c(=O)n3cccc(C)c3nc2n(CCc2ccccc2)c1=N,-5,0,-4,-4,4,0
CC1(C)CC(=O)C=C(Nc2ccc(C(=O)O)cc2)C1,-3,0,-3,-1,8,-9
COCCn1c(SCC(=O)Nc2nc3ccccc3s2)nnc1-c1ccoc1C,-4,-2,16*,-5,6,-19
COC(=O)N/N=C/c1ccc(-c2ccc(C)c(Cl)c2)o1,7.5*,0,nt,nt,4,nt
Cc1nc2sc(C(c3ccc(C(C)C)cc3)N3CCN(CCO)CC3)c(O)n2n1 (stereo not drawn),-2,-2,nt,2,-7,nt
Cc1csc(NC(=O)CSc2nnc(-c3cc(C)on3)o2)n1,1,-1,nt,nt,5,nt
CCOc1ccc(NC(=O)CCN2CCN(S(=O)(=O)c3ccc(Cl)cc3)CC2)cc1,-1,269*,-6,-34,-10,-1
C/C(=N\NC(=O)c1ccccc1C)c1cccc([N+](=O)[O-])c1,0,-1,0,nt,-5,-5
Cc1ccc(NC(=O)C2=C(O)CCn3c2nc2ccccc23)cc1,-3,0,-2,-17,9,-14
N#Cc1ccc(-c2cccnc2)nc1SCC(=O)Nc1sc2c(c1C#N)CCC2,0,6.9*,nt,-5,9,nt
CC(NC(=O)C12CC3CC(CC(C3)C1)C2)c1ccc2c(c1)OCCO2 (stereo not drawn),6.9*,-3,-6,18,-11,14
COC(=O)Cn1c(C)nc2ccccc21,-3,-1,-4,-9,-9,-14
Cc1ccc2[nH]c3c(N4CCN(Cc5ccc6c(c5)OCO6)CC4)ncnc3c2c1,-5,-1,-6,-5,-9,69*
CC(=O)NN1C(=O)/C(=C/c2ccc(C(C)C)cc2)SC1=S,4.7*,0,nt,nt,-11,nt
CCC(=O)c1ccc(N2CCOCC2)c(F)c1,7.7*,-3,-5,-5,20,-28
NS(=O)(=O)c1ccc(N2N=C(c3ccccc3)CC2c2ccccc2)cc1 (stereo not drawn),-4,5.4*,nt,nt,-12,nt
O=c1oc2c(CN3CCOCC3)c(O)ccc2c2c1CCCC2,0,5.0*,nt,nt,-1,nt
O=S(=O)(C/C(=C/CO)S(=O)(=O)c1ccccc1)c1ccccc1,-1,0,-8,nt,82*,80*
